# Results as given in PubChem BioAssay (EPA / NIEHS).
# Where “and” joins values, the source holds several entries; their conditions need not be identical. Equal values may be shown once. Where a structure was tested more than once in an assay, its records may differ in their call. Calls of active or inactive are those of the source. How the source made its calls: active means hit-call score of the fitted dose curve at least 0.9, where 1 is the maximum; inactive means score below 0.9.
# Test: CCTE_Shafer_MEA_dev_network_spike_number: CCTE's Neural Network Formation Assay for Number of Network Spikes, Shafer Lab (AID 2284048);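 further: synchronized bursts across electrodes counted on days 5 7 9 12 and integrated as AUC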;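 on AC50: fit as a loss of signal meaning fewer network spikes than DMSO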
# Procedure: CCTE_Shafer_MEA_dev assay is conducted using Axion Biosystems 48 well microelectrode array (MEA) plates and Maestro recording system. Each well of the MEA plate contains a grid of 16 microelectrodes embedded in the culture surface. Electrically active cells, such as neurons, can be cultured over the electrodes, and electrical activity in these cells can be recorded extracellularly. The spontaneous firing of neurons is captured from each electrode on a microsecond timescale providing both temporally and spatially precise data. […] The CCTE_Shafer_MEA_dev assay uses primary cultures of rat cortical neurons. Recordings are made on days post-plating 5, 7, 9 and 12. As these cultures mature over time, neural networks develop functional activity and form cohesive networks in which electrical activity can be highly coordinated. CCTE_Shafer_MEA_dev_network_spike_number is 1 of 19 assay components of the CCTE_Shafer_MEA_dev assay. It measures the number of network spikes (temporally-clustered groups of action potential firing across multiple electrodes) during a recording in a microelectrode array (MEA) using Axion Biosystems Maestro 768 channel amplifier with the AxIS adaptive spike detector. To collapse across multiple recordings made on days post-plating 5, 7, 9 and 12, the trapezoidal area-under-the-curve of the component is calculated.Data from the assay component CCTE_Shafer_MEA_dev_network_spike_number was analyzed into 1 assay endpoint. This assay endpoint, CCTE_Shafer_MEA_dev_network_spike_number, was analyzed in the negative analysis fitting direction relative to DMSO as the negative control and baseline of activity. Using a type of functional reporter, gain or loss-of-signal activity can be used to understand electrical activity.
# On the day prior to culture, each well was coated thoroughly with 150 uL of 0.05% polyethyleneimine (PEI, Sigma Cat P3143) in 50 mM HEPES (Sigma Cat H7523) at a pH of 8. The plate was incubated at 37C for one hour. PEI was rinsed out with 500 uL of sterile water three times. Plates were stored at 4C until the day of culture. This culture was plated at a seeding density of 1.5 x 10^5 cells/well on a 48-well MEA plate, prepared as described above. Cells were administered via a 25 uL media/laminin ([…]; Sigma Cat L2020-1MG) drop directly onto the microelectrode array, as adding the cells with the laminin results in better attachment than pre-coating with laminin. After 2 hours, an additional 475 uL of cortical media was added and the cells returned to the incubator. Exposure starts at day 0 of plating and is continued over twelve days of network development until the experiment is terminated. Cells are fed with fresh medium on DIV 5 and 9, following the recordings on those days. The entire volume of media in the well is exchanged and any vehicle or compound treatment is renewed. Complete details are found in OP-NHEERL/ISTD/SBB/TJS/2015-03-r0 (available on request, email shafer.tim@epa.gov). Measurement of the electrical activity is non-invasive, and recordings can be made from the same plate over multiple different days of the culture. In cortical neurons, this allows for the measurement of extracellular action potentials over the period during which networks form in the MEA plate.
SMILES,AC50,outcome
CCCCNC(=O)OCC#CI,2.92 µM (active) and 1.21 µM (active),–
Cc1ccc(-c2c(Cl)nc(C#N)n2S(=O)(=O)N(C)C)cc1,30.2 µM (active),–
CC(C)(C)c1ccc(CSc2cnn(C(C)(C)C)c(=O)c2Cl)cc1,0.00216 µM (active),–
CCCCC(CC)COC(=O)c1ccccc1C(=O)OCC(CC)CCCC (stereo not given),2.32 µM (active) and 12.8 µM (active),inactive
Cc1c(F)c(F)c(COC(=O)C2C(/C=C(\Cl)C(F)(F)F)C2(C)C)c(F)c1F (stereo not given),0.311 µM (active),–
COC(=O)N(OC)c1ccccc1COc1ccn(-c2ccc(Cl)cc2)n1,0.0669 µM (active),inactive
CCOC(=O)CC(SP(=S)(OC)OC)C(=O)OCC (stereo not given),11.7 µM (active),inactive
CN(C)C(=S)SSC(=S)N(C)C,0.00554 µM (active),–
C=CCC1=C(C)C(OC(=O)C2C(C=C(C)C)C2(C)C)CC1=O (stereo not given),1.15 µM (active),inactive
CNC(=O)ON=CC(C)(C)SC,–,inactive
C=CC1(C)OC(=O)N(c2cc(Cl)cc(Cl)c2)C1=O (stereo not given),–,inactive
CCCCOC(=O)c1ccccc1C(=O)OCCCC,–,inactive
N#Cc1nn(-c2c(Cl)cc(C(F)(F)F)cc2Cl)c(N)c1S(=O)C(F)(F)F (stereo not given),–,inactive
CCCCNC(=O)n1c(NC(=O)OC)nc2ccccc21,–,inactive
CCNc1nc(Cl)nc(NC(C)C)n1,–,inactive
COc1ccc(C(c2ccc(OC)cc2)C(Cl)(Cl)Cl)cc1,–,inactive
C=CCC1=C(C)[C@@H](OC(=O)[C@@H]2[C@@H](C=C(C)C)C2(C)C)CC1=O,–,inactive
CO/C=C(/C(=O)OC)c1ccccc1Oc1cc(Oc2ccccc2C#N)ncn1,948 nM (active) and 767 nM (active),–
COP(=S)(OC)Oc1nc(Cl)c(Cl)cc1Cl,–,inactive
CCOc1cc(Oc2ccc(C(F)(F)F)cc2Cl)ccc1[N+](=O)[O-],6.09 µM (active),–
COP(N)(=O)SC (stereo not given),–,inactive
